This note sets out measurements from PubChem BioAssay (EPA / NIEHS).

Experiment [1] deals with Nuclear receptor subfamily 1 group I member 3 (Homo sapiens) (UniProt Q14994). Description: ATG_CAR_TRANS: Attagene TRANS-FACTORIAL HepG2 Assay for human Constitutive Androstane Receptor (CAR) (AID 2282969).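 Also: activators raise reporter mRNA above DMSO so AC50 marks induction.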 Particulars: HepG2 Attagene TRANS-FACTORIAL CAR reporter. A digest of the protocol: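 Readout is reporter mRNA induction, quantified by fluorescent primer extension and capillary electrophoresis after RT-PCR. Cells were HepG2 transiently carrying chimeric NR-Gal4 constructs with GAL4-UAS reporters, treated for 24 h; activity scored upward from DMSO.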

Experiment [2] addresses Estrogen receptor (Homo sapiens) (UniProt P03372). In words: ATG_ERa_TRANS: Attagene TRANS-FACTORIAL HepG2 Assay for human Estrogen Receptor alpha (ERa) (AID 2282970). As to conditions: HepG2 Attagene TRANS ERa GAL4 reporter, mRNA. A digest of the protocol:
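HepG2 cells transiently transfected with multiplexed GAL4-UAS reporter units; ERa activity read via exogenous chimeric NR-Gal4 protein. After 24 hour compound exposure, reporter mRNA measured by RT-PCR with 6-FAM labelling and capillary electrophoresis; gain-of-signal fitted relative to DMSO.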

The target in experiment [3] is Steroid hormone receptor ERR1 (Homo sapiens) (UniProt P11474). In words: ATG_ERRa_TRANS: Attagene TRANS-FACTORIAL HepG2 Assay for human Estrogen-Related Receptor alpha (ERRa) (AID 2282971). As to conditions: HepG2 Attagene TRANS reporter, ERRa transactivation. A digest of the protocol:
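HepG2 cells transiently transfected with multiplexed GAL4-UAS reporter units reading chimeric ERRa-Gal4 activity; 24 h compound exposure. Reporter mRNA measured by RT-PCR, 6-FAM labelling, HpaI digest and capillary electrophoresis; gain of signal fitted versus DMSO baseline.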

Experiment [4] has as its target X-box-binding protein 1 (Homo sapiens) (UniProt P17861). Description: ATG_Xbp1_CIS: Attagene CIS-FACTORIAL HepG2 Assay for human X-box Binding Protein 1 (XBP1) (AID 2282972; active = hit-call score of the fitted dose curve at least 0.9, where 1 is the maximum; inactive = score below 0.9). Particulars: HepG2 XBP1 cis-element reporter, Attagene multiplex; actives raise or lower the signal. In a few lines:
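HepG2 cells transiently transfected with multiple cis-element reporter units report endogenous TF activity; 24 h exposure, then reporter mRNA measured by RT-PCR, 6-FAM labelling, HpaI digestion and capillary electrophoresis. Bidirectional fitting versus DMSO.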

The target in experiment [5] is Androgen receptor (Homo sapiens) (UniProt P10275). Description: ATG_AR_TRANS: Attagene TRANS-FACTORIAL HepG2 Assay for human Androgen Receptor (AR) (AID 2282973). As to conditions: HepG2 Attagene TRANS-FACTORIAL AR reporter transcription. A digest of the protocol:
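HepG2 cells transiently transfected with multiplexed GAL4-UAS reporter units and chimeric NR-Gal4 fusion; 24 h compound exposure. Reporter mRNA measured by RT-PCR, 6-FAM labelling, HpaI digestion and capillary electrophoresis; gain-of-signal fitted relative to DMSO baseline.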

The nature of experiment [6]: ATG_M_19_TRANS: Attagene TRANS-FACTORIAL HepG2 Assay for M19 Transcription Factor (Internal Marker) (AID 2282974). As to conditions: HepG2 Attagene TRANS-FACTORIAL M19 internal marker reporter. In a few lines: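 Fluorescence of 6-FAM-labelled reporter cDNA fragments, separated by capillary electrophoresis, served as the readout. These derived from HepG2 cells carrying transfected GAL4-UAS reporter units after 24 h dosing, with DMSO as negative control.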

Experiment [7] is described as follows: ATG_GAL4_TRANS: Attagene TRANS-FACTORIAL HepG2 Assay for GAL4 (Internal Marker) (AID 2282976). As to conditions: HepG2 Attagene TRANS GAL4 internal marker reporter. In a few lines: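 HepG2 cells transiently transfected with multiplexed GAL4-UAS reporter constructs were dosed for 24 h. Reporter mRNA was measured by RT-PCR, 6-FAM primer extension, HpaI digestion and capillary electrophoresis, and gain of signal was fitted relative to DMSO.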

The target of experiment [8] is Bile acid receptor (Homo sapiens) (UniProt Q96RI1). Description: ATG_FXR_TRANS: Attagene TRANS-FACTORIAL HepG2 Assay for Farnesoid X Receptor (FXR) (AID 2282979).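 Also: hits raise reporter mRNA above DMSO so AC50 marks FXR activation.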 As to conditions: HepG2 Attagene TRANS FXR-GAL4 reporter transcription. In a few lines: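 HepG2 cells transiently transfected with reporter constructs in which a chimeric FXR-GAL4 protein drives a GAL4-UAS reporter; 24 h compound exposure. Reporter mRNA measured by RT-PCR, FAM labelling, HpaI digestion and capillary electrophoresis; gain-of-signal versus DMSO.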

Experiment [9] addresses Oxysterols receptor LXR-alpha (Homo sapiens) (UniProt Q13133). Description: ATG_LXRa_TRANS: Attagene TRANS-FACTORIAL HepG2 Assay for human Liver X Receptor alpha (LXRa) (AID 2282980). As to conditions: HepG2 Attagene TRANS reporter, LXRa transactivation. A digest of the protocol: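 HepG2 cells were transiently transfected with multiplexed reporter units driven by chimeric LXRa–GAL4 fusion proteins, then dosed for 24 h. Reporter mRNA was quantified by RT-PCR, fluorescent labelling and capillary electrophoresis; gain of signal fitted against DMSO baseline.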

Experiment [10] concerns the target Oxysterols receptor LXR-beta (Homo sapiens) (UniProt P55055). Description: ATG_LXRb_TRANS: Attagene TRANS-FACTORIAL HepG2 Assay for human Liver X Receptor beta (LXRb) (AID 2282981). Particulars: HepG2 Attagene TRANS GAL4-LXRb reporter, mRNA. A digest of the protocol:
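Transient transfection HepG2 (multiplexed RTUs, GAL4-UAS); NR-Gal4 chimera; 24 h exposure; RNA → RT-PCR → 6-FAM primer extension → HpaI → CE; increase vs DMSO.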

Experiment [11] concerns the target Hepatocyte nuclear factor 4-alpha (Homo sapiens) (UniProt P41235). In words: ATG_HNF4a_TRANS: Attagene TRANS-FACTORIAL HepG2 Assay for human Hepatocyte Nuclear Factor 4 alpha (HNF4a) (AID 2282982). Particulars: HepG2 HNF4a transactivation reporter, mRNA readout. In a few lines:
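Readout is fluorescent reporter-transcript fragments resolved by capillary electrophoresis after RT-PCR from HepG2 cells dosed for 24 h. Cells carried transfected GAL4-UAS reporter constructs measuring exogenous NR-GAL4 chimera activity; DMSO served as baseline.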

Experiment [12] in a line: ATG_M_06_TRANS: Attagene TRANS-FACTORIAL HepG2 Assay for M06 Transcription Factor (Internal Marker) (AID 2282983). Particulars: HepG2 Attagene TRANS M06 internal marker reporter. In a few lines:
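HepG2 cells transiently transfected with multiplexed GAL4-UAS reporter transcription units; after 24 h compound exposure, reporter mRNA measured by RT-PCR, FAM-labelled primer extension, HpaI digestion and capillary electrophoresis. Gain-of-signal fitted versus DMSO baseline; background control readout.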

The nature of experiment [13]: ATG_M_32_TRANS: Attagene TRANS-FACTORIAL HepG2 Assay for M32 Transcription Factor (Internal Marker) (AID 2282984). As to conditions: HepG2 Attagene TRANS M32 internal marker reporter. A digest of the protocol: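 Measures reporter mRNA induction in human HepG2 liver cells after 24 h chemical treatment. Transcripts from transiently transfected GAL4-UAS reporter units are amplified, fluorescently labelled and sized by capillary electrophoresis; gain of signal relative to DMSO.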

Experiment [14] has as its target Transcriptional activator Myb (Homo sapiens) (UniProt P10242). In words: ATG_Myb_CIS: Attagene CIS-FACTORIAL HepG2 Assay for human Myeloblastosis (Myb) Proto-Oncogene Transcription Factor (AID 2282986; active = hit-call score of the fitted dose curve at least 0.9, where 1 is the maximum; inactive = score below 0.9). Particulars: HepG2 Attagene CIS-FACTORIAL Myb reporter transcription; actives raise or lower the signal. In a few lines:
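Reporter transcript levels, quantified by fluorescent RT-PCR and capillary electrophoresis, serve as the read-out. Transfected HepG2 cells carrying cis-promoter reporter units are dosed for 24 hours, and curves are fitted bidirectionally against DMSO controls.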

In experiment [15] the target is Nuclear respiratory factor 1 (Homo sapiens) (UniProt Q16656). In words: ATG_NRF1_CIS: Attagene CIS-FACTORIAL HepG2 Assay for human Nuclear Respiratory Factor 1 (NRF1) Orphan Gene (AID 2282987; active = hit-call score of the fitted dose curve at least 0.9, where 1 is the maximum; inactive = score below 0.9). As to conditions: HepG2 NRF1 cis-element reporter, Attagene multiplex; actives raise or lower the signal. In a few lines:
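Multiplexed cis-reporter assay, HepG2 cells, 24 h treatment. Total RNA → oligo(dT) RT → PCR with reporter-specific primers → 6-FAM primer extension → HpaI cut → CE. Bidirectional fit vs DMSO.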

Experiment [16] can be described thus: ATG_NFI_CIS: Attagene CIS-FACTORIAL HepG2 Assay for human Nuclear Factor I (NFI) (AID 2282989; active = hit-call score of the fitted dose curve at least 0.9, where 1 is the maximum; inactive = score below 0.9). Particulars: HepG2 cis-regulatory reporter, NFI response element transcription; actives raise or lower the signal. A digest of the protocol: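 Reporter transcripts were measured by RT-PCR with fluorescent primer extension and capillary electrophoresis 24 h post-treatment. HepG2 cells carried transiently transfected cis-regulated reporter constructs reporting endogenous factor activity; gain or loss fitted against DMSO baseline.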

Experiment [17] deals with Myc proto-oncogene protein (Homo sapiens) (UniProt P01106). Description: ATG_Myc_CIS: Attagene CIS-FACTORIAL HepG2 Assay for human Myelocytomatosis (Myc) Proto-Oncogene Transcription Factor (AID 2282990; active = hit-call score of the fitted dose curve at least 0.9, where 1 is the maximum; inactive = score below 0.9). Particulars: HepG2, Attagene cis-reporter transcription factor activity; actives raise or lower the signal. A digest of the protocol: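 HepG2, transient MRTU transfection (cis promoters, endogenous TFs); 24 h dosing; TriZol RNA → oligo(dT) RT → PCR → 6-FAM primer extension → HpaI cut → CE. Bidirectional fit vs DMSO.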

Experiment [18] has as its target Glucocorticoid receptor (Homo sapiens) (UniProt P04150). Description: ATG_GR_TRANS: Attagene TRANS-FACTORIAL HepG2 Assay for human Glucocorticoid Receptor (GR) (AID 2282978).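 Also: activators score as hits since higher reporter transcript over DMSO is fitted.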 As to conditions: HepG2 Attagene TRANS GR reporter, mRNA transcription. A digest of the protocol:
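Fluorescent capillary-electrophoresis quantitation of reporter mRNA is the readout, taken 24 h after dosing human HepG2 cells carrying transiently transfected GAL4-UAS reporter units activated by chimeric NR-GAL4 fusions; activity scored as induction over DMSO.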

The target of experiment [19] is Estrogen-related receptor gamma (Homo sapiens) (UniProt P62508). In words: ATG_ERRg_TRANS: Attagene TRANS-FACTORIAL HepG2 Assay for human Estrogen-Related Receptor gamma (ERRg) (AID 2282977).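 Also: hits increase reporter signal over DMSO so potencies reflect activators.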 As to conditions: HepG2 Attagene TRANS reporter, ERRg transactivation. A digest of the protocol:
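HepG2 cells transiently transfected with multiplexed GAL4-UAS reporter units driven by chimeric NR-Gal4 proteins; 24 h exposure. Reporter mRNA quantified by RT-PCR, fluorescent labelling, HpaI digestion and capillary electrophoresis; gain of signal vs DMSO.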

Molecules are shown by their SMILES. Inconclusive results are not listed. The source made the active and inactive calls. The calls were made as follows, unless noted: active = hit-call score of the fitted dose curve at least 0.9, where 1 is the maximum; inconclusive = response in the unintended direction; inactive = score below 0.9.

Sequence of Nuclear receptor subfamily 1 group I member 3 (Homo sapiens) (Q14994 whole entry, looked up, the tested form may be a part): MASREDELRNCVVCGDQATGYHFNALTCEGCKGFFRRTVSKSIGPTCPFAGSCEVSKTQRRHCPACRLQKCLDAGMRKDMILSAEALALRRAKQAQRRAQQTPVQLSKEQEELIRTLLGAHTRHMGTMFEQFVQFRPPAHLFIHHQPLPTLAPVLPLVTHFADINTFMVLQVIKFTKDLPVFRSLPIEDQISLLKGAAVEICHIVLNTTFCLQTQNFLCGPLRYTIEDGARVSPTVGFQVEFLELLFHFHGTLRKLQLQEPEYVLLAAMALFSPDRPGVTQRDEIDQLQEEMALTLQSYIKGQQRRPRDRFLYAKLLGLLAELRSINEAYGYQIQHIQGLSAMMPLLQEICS
Sequence of Bile acid receptor (Homo sapiens) (Q96RI1 whole entry, looked up, the tested form may be a part): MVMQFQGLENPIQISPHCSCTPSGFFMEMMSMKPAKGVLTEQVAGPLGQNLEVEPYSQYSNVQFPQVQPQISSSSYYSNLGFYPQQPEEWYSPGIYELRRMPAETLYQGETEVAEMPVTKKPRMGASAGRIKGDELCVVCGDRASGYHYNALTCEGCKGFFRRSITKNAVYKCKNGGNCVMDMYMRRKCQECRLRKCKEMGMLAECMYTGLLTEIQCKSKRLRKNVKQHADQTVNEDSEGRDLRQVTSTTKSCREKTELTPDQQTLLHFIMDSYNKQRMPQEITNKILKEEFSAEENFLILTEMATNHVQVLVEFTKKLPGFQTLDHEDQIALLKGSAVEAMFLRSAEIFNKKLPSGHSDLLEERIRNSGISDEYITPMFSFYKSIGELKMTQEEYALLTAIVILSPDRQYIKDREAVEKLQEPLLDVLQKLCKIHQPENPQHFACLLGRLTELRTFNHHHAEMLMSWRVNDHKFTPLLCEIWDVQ
Sequence of Estrogen receptor (Homo sapiens) (P03372 whole entry, looked up, the tested form may be a part): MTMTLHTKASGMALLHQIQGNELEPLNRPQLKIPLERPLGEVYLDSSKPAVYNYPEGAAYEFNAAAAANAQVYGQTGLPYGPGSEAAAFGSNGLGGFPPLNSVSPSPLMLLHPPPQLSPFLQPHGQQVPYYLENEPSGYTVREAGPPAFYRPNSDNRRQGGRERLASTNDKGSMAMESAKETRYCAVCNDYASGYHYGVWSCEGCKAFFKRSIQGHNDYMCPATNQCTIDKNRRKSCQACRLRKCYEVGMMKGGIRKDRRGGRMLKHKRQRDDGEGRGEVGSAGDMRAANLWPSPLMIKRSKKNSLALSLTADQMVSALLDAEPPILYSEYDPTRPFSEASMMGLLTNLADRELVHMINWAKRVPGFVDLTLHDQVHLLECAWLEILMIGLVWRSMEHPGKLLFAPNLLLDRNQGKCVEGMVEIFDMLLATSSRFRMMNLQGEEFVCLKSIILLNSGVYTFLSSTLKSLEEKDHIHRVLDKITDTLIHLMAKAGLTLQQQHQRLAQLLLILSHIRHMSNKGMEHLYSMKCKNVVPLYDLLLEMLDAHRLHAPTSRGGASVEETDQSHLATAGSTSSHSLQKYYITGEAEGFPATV
Sequence of Steroid hormone receptor ERR1 (Homo sapiens) (P11474 whole entry, looked up, the tested form may be a part): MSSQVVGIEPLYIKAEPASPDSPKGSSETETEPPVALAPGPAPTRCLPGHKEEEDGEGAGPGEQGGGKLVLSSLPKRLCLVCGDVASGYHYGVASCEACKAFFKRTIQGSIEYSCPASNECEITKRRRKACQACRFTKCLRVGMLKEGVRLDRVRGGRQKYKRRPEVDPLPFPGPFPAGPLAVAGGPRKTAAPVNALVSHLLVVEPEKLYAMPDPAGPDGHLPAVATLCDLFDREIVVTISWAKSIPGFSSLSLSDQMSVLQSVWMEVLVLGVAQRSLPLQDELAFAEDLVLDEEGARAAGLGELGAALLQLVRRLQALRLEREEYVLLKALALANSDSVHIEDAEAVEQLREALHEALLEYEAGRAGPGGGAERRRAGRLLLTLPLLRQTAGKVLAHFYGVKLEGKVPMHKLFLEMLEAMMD
Sequence of Nuclear respiratory factor 1 (Homo sapiens) (Q16656 whole entry, looked up): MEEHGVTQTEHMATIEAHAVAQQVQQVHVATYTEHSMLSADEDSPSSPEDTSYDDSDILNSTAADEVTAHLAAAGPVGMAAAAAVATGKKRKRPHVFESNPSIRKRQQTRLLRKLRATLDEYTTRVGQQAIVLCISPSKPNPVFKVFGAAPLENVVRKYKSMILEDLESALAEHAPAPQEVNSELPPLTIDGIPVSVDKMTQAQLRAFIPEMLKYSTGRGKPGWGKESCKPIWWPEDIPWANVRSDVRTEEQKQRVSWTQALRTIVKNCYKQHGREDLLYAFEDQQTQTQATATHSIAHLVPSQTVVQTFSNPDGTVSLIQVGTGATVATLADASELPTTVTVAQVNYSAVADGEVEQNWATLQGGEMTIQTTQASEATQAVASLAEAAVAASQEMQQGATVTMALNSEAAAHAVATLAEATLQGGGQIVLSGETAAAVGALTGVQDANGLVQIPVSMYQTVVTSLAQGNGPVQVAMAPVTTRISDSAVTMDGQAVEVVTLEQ
Sequence of Myc proto-oncogene protein (Homo sapiens) (P01106 whole entry, looked up): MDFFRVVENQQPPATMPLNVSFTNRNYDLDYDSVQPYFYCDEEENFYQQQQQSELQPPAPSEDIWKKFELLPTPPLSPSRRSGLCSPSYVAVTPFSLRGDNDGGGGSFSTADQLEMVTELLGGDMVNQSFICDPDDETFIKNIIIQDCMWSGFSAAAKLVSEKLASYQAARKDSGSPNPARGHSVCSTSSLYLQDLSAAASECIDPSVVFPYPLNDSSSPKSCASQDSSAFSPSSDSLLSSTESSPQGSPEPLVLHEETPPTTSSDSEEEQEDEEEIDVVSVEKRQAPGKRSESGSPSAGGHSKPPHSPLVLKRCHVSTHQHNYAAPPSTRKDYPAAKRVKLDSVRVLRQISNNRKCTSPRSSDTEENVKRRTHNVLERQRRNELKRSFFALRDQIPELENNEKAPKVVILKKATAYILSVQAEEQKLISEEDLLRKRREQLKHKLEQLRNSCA
Sequence of Oxysterols receptor LXR-alpha (Homo sapiens) (Q13133 whole entry, looked up, the tested form may be a part): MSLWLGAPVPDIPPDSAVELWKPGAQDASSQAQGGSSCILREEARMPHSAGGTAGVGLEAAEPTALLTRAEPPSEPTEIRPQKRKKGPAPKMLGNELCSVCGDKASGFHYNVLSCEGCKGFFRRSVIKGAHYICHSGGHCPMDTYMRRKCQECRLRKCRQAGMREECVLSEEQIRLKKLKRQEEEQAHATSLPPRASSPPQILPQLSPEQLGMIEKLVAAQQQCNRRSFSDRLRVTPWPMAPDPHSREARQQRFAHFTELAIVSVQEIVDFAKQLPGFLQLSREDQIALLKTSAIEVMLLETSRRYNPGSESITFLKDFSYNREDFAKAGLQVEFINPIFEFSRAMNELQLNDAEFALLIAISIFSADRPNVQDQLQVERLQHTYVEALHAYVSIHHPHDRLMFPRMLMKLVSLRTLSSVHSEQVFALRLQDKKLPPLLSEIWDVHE
Sequence of Oxysterols receptor LXR-beta (Homo sapiens) (P55055 whole entry, looked up, the tested form may be a part): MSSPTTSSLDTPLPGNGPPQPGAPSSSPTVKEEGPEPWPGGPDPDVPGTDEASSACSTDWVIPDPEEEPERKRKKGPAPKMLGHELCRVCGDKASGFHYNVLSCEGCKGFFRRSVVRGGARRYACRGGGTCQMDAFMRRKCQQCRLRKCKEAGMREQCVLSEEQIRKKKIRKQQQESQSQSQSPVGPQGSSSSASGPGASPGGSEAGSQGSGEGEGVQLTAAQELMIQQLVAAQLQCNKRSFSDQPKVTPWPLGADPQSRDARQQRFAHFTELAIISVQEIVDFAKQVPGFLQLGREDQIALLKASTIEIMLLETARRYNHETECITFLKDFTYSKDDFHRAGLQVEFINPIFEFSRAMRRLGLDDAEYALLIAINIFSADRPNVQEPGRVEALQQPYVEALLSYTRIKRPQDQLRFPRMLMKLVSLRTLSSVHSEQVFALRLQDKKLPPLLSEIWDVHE
Sequence of X-box-binding protein 1 (Homo sapiens) (P17861 whole entry, looked up): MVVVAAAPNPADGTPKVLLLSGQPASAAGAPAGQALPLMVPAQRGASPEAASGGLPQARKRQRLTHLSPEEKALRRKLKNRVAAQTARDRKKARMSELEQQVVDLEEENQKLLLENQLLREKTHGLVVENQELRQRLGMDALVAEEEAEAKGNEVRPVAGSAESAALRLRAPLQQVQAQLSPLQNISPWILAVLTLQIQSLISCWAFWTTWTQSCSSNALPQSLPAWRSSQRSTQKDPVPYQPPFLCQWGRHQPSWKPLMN
Sequence of Transcriptional activator Myb (Homo sapiens) (P10242 whole entry, looked up): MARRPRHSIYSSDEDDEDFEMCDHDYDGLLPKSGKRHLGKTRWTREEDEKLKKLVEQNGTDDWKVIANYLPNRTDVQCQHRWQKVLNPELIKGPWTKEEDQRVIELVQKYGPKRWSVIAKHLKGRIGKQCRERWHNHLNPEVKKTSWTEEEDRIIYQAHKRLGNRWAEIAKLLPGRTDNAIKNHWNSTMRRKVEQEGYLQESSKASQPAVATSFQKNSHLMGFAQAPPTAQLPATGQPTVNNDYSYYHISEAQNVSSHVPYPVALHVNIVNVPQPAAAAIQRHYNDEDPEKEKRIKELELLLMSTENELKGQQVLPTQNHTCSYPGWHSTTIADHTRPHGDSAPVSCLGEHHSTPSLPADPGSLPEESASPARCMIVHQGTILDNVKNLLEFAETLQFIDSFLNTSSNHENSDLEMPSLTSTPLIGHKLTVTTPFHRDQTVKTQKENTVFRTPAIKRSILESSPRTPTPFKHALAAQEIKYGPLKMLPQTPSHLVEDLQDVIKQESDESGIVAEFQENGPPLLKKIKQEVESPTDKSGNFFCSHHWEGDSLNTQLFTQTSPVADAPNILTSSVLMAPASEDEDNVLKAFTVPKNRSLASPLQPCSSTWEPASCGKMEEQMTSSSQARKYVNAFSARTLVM

With `COC(F)(C(F)(F)C(F)(F)F)C(F)(C(F)(F)F)C(F)(F)F` (stereo not drawn), the call in experiment [1], in experiment [2], in experiment [3], in [4], in [5] and in experiment [6] was inactive. Also, the outcome in experiment [7], in experiment [8], in experiment [9], in experiment [10], in experiment [11] and in [12] was inactive. The result in experiment [13], in experiment [14], in experiment [15], in experiment [16] and in experiment [17] was inactive.

Take `Cc1ccccc1OP(=O)(Oc1ccccc1)Oc1ccccc1`: the compound was called inactive in experiment [1], in experiment [3], in [4], in experiment [6], in [7] and in [18]. Moreover, the compound was called inactive in experiment [8], in [9], in [13], in experiment [14], in experiment [15] and in [16]. The compound was classed as inactive in experiment [17]. In addition, the AC50 (as a rule, the concentration giving half of the maximal activity seen) in [2] is 3.57 µM (active).

Turning to `CC(C)=CC1C(C(=O)OCc2cccc(Oc3ccccc3)c2)C1(C)C` (stereo not drawn), the compound was called inactive in experiment [1], in experiment [3], in [4], in experiment [6], in experiment [7] and in [19]. Besides, the call in [8], in [9], in experiment [13], in experiment [14], in [16] and in [17] was inactive. Moreover, the AC50 in experiment [2] is 12.8 µM (active).

Regarding `CCOP(=S)(OCC)SCSc1cc(Cl)ccc1Cl`, the compound was classed as inactive in [1], in experiment [2], in [4], in experiment [6], in experiment [7] and in experiment [10]. For the same compound, the call in experiment [13], in [14], in experiment [15], in [16] and in experiment [17] was inactive.

Take `CN(C)c1ccc(N=O)cc1`: the outcome in experiment [1], in experiment [2], in [3], in experiment [4], in experiment [19] and in [8] was inactive. In addition, the outcome in experiment [9], in experiment [10], in experiment [12], in [13], in experiment [14] and in experiment [16] was inactive. Besides, in experiment [17], the compound was called inactive.
